The target of the first assay is HSP90B1. Kind of assay: pooled miR-30 sensor sort-seq; sequence = guide strand. To be noted: shRNA.
On to TTCATCGTCAGCTCTGACCGAC, for which the sensor-assay potency score (higher = more potent) is 0.128.

TTTATCATCAGCAATCTTCTTG: the sensor-assay potency score (higher = more potent) turned out to be 0.391.

On to TTGCTGAAGAGTCTCGCGGGAA, for which the sensor-assay potency score (higher = more potent) was -0.855.

Regarding TTAAAAACTCGCTTGTCCCAGA, the sensor-assay potency score (higher = more potent) was found to be 0.327.

Turning to TATCATTGTATTTATCATCAGC, the sensor-assay potency score (higher = more potent) was -0.644.

Regarding TTTTACATCAAGAATAGTCAGT, the sensor-assay potency score (higher = more potent) was found to be 0.0481.

Consider TTTGTGATGCATTTAATCCATC, for which the sensor-assay potency score (higher = more potent) was -1.31.

Turning to TTTGAAGTGACAATAACCTTAT, the sensor-assay potency score (higher = more potent) is -0.631.

Turning to TTCTTGATCATGTCCAGCGTTT, the sensor-assay potency score (higher = more potent) is -0.303.

As for TTTTGAAGTGACAATAACCTTA, the sensor-assay potency score (higher = more potent) worked out at 0.45.

In turn, TTTCATCGAACTTCACTCCTTC had a sensor-assay potency score (higher = more potent) of 0.873.

In the case of TTTTTAACCAACTCTTCTCTGG, the sensor-assay potency score (higher = more potent) is -0.121.

The target of a further assay is HSPA1A. The description is as above. To be noted: shRNA.
On to TTCTTCTTGTCGGCCTCGCTGA, for which the sensor-assay potency score (higher = more potent) was -0.634.

For the sequence ATCTCTGCATGTAGAAACCGGA, the sensor-assay potency score (higher = more potent) is -0.989.

As to TGCAAAGTCTTGAAGCTCCAAA, the sensor-assay potency score (higher = more potent) is -0.87.

The record behind these values is the OligoGym collection.
Also: reference of the scale not given here.
